Test results taken from PubChem BioAssay.
Calls of active or inactive are those of the source.

Experiments:
[1] = binders of probe aFSTL3 on microarray, primary screen, stem cell growth factor project, biochemical, small-molecule microarray, fluorescence 635/667 (AID 1064); conditions: higher = more signal;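 further: measures binding of the biotinylated anti-FSTL3 antibody to printed compounds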
[2] = binders from COS7 lysate, DM2A8 probe, primary screen, torsin A project, cell lysate, small-molecule microarray, fluorescence 635/667 (AID 1065); conditions: higher = more signal, COS7 lysate expressing mutant human TOR1A
[3] = binders of probe aFGF2 on microarray, primary screen, stem cell growth factor project, biochemical, small-molecule microarray, fluorescence 635/667 (AID 1067); conditions: higher = more signal;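 further: measures binding of biotinylated aFGF2 protein to printed compounds on slides; z-score merges feature fluorescence and signal-to-noise across triplicate slides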
[4] = binders of probe aFGF10 on microarray, primary screen, stem cell growth factor project, biochemical, small-molecule microarray, fluorescence 635/667 (AID 1071); conditions: higher = more signal;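 further: score merges 667 nm spot intensity and signal to noise from triplicate slides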
[5] = target: Neurogenic locus notch homolog protein 2 (Homo sapiens) (UniProt Q04721); assay: Notch2 binders on small-molecule microarrays, primary screen, biochemical, small-molecule microarray, 635 nm fluorescence, stem cell growth factors (AID 1073); conditions: Notch2 binding, higher = more signal
Sequence of Neurogenic locus notch homolog protein 2 (Homo sapiens) (Q04721 whole entry, looked up, canonical isoform): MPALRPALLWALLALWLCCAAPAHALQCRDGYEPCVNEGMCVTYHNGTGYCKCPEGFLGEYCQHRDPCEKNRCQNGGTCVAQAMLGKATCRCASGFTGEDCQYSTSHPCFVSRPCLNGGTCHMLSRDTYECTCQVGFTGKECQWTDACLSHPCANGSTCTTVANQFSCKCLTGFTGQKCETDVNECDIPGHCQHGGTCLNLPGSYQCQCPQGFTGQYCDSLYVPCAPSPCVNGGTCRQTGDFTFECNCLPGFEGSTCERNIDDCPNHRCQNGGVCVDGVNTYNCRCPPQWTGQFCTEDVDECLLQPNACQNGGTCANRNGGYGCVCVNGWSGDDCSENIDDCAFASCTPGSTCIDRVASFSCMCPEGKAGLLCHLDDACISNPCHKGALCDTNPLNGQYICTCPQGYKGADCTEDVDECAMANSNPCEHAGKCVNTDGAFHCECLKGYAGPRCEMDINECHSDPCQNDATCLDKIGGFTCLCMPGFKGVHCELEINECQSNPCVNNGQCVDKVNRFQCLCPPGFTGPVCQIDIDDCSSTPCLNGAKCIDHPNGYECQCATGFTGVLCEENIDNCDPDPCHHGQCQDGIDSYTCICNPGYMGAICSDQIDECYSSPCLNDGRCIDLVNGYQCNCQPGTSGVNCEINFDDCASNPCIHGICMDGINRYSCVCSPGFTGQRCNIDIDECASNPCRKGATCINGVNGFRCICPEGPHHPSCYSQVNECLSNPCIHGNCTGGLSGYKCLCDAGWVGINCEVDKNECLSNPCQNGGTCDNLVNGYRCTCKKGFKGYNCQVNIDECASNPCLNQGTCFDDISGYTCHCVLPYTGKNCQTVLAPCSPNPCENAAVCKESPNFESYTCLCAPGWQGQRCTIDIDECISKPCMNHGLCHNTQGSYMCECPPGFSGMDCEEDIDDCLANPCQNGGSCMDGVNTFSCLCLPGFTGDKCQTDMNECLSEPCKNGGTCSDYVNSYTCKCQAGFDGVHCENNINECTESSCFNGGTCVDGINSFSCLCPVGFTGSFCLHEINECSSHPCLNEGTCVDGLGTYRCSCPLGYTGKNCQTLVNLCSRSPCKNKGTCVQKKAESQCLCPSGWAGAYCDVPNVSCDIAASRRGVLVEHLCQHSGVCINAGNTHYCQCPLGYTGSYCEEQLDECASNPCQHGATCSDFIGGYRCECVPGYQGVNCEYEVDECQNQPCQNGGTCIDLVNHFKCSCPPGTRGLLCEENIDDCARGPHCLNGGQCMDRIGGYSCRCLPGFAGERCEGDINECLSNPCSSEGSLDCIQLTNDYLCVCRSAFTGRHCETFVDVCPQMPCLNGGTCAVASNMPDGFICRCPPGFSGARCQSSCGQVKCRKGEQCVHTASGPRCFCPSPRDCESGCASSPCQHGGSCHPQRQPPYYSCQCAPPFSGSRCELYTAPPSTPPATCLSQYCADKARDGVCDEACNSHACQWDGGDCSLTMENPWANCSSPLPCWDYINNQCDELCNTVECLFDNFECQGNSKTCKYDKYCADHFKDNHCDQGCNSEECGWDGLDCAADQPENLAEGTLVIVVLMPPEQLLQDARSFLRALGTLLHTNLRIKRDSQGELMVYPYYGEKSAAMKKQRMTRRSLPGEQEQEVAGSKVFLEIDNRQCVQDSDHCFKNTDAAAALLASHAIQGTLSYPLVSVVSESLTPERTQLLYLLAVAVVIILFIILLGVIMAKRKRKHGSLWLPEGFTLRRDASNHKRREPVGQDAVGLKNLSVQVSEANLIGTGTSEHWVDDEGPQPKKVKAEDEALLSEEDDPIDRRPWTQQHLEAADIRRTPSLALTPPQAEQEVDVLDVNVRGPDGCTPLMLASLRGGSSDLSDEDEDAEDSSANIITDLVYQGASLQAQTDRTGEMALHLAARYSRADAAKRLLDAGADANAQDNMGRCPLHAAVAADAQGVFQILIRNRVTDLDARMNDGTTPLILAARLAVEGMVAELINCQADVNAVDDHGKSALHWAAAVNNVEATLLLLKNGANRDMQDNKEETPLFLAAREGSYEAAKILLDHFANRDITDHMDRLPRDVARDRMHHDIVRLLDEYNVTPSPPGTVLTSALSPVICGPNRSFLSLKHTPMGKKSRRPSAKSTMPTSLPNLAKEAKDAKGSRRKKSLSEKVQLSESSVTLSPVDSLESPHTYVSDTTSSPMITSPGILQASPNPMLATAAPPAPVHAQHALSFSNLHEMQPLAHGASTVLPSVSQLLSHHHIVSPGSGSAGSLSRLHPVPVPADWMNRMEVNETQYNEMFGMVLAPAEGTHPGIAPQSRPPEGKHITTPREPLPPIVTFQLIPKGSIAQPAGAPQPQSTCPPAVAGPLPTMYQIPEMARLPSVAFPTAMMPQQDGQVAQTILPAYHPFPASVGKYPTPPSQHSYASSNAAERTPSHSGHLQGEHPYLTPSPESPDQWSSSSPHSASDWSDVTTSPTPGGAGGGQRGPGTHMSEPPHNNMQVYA

[6] = target: Pro-neuregulin-1, membrane-bound isoform (Homo sapiens) (UniProt Q02297); assay: NRG1 binders on small-molecule microarrays, primary screen, psychiatric disease protein project, biochemical, small-molecule microarray, fluorescence 635/667 (AID 1075); conditions: NRG1 binding, 635 nm fluorescence, higher = more signal;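 further: score combines 667 nm spot fluorescence with signal to noise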
[7] = tested on: Neuregulin-1 EGF-like domain; assay: binders of neuregulin-1 EGF-like domain, primary screen, biochemical, small-molecule microarray, 635 nm fluorescence (AID 1081); conditions: small-molecule microarray binding, higher = more signal;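 further: binding of the protein to compounds printed on small-molecule microarray slides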
[8] = FRG1 promoter luciferase signal modulators, primary screen, FRG1 inhibition for FSHD, cell-based, C2C12 myotubes, firefly/Renilla luciferase, luminescence (AID 1084); conditions: higher = more signal, called active from +8 up or from −8 down
[9] = binders of probe aFST on microarray, primary screen, stem cell growth factor project, biochemical, small-molecule microarray, fluorescence 635/667 (AID 1086); conditions: higher = more signal;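 further: score merges 667 nm fluorescence with signal-to-noise of each printed compound spot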
[10] = binders of probe aHhip on microarray, primary screen, stem cell growth factor project, biochemical, small-molecule microarray, fluorescence 635/667 (AID 1087); conditions: higher = more signal;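 further: score merges spot fluorescence at 667nm with spot signal to noise ratio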
[11] = tested on: PRMT1 (protein arginine N-methyltransferase 1); assay: PRMT1 binders on small-molecule microarrays, primary screen, biochemical, small-molecule microarray, 635 nm fluorescence (AID 1088); conditions: small-molecule microarray binding, higher = more signal;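 further: binding of Prmt1 protein to compounds spotted on small-molecule microarray slides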
[12] = yeast growth modulation, basal conditions, primary screen, YJM789 clinical isolate, OD600, 24 h (AID 1089);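 further: growth of clinical yeast isolate S. cerevisiae YJM 789 seeded 1000 cells per well; test concentration not given here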; conditions: S. cerevisiae YJM789 growth, higher = more signal, called active from +8 up or from −8 down
[13] = fission yeast growth modulation, primary screen, strain 972, OD600, 24 h, no modulator (AID 1090);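 further: basal condition with compound alone and no growth modifier present; test concentration not given here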; conditions: S. pombe 972 growth, higher = more signal, called active from +8 up or from −8 down
[14] = S. cerevisiae growth modulation with rapamycin, primary screen, strain BY4716, OD600, 96 h (AID 1091); conditions: higher = more signal, called active from +8 up or from −8 down; further: test concentration not given here
[15] = target: Torsin-1A-interacting protein 2 (Homo sapiens) (UniProt Q8NFQ8); assay: LULL1 binders on small-molecule microarray, primary screen, cell lysate, human LULL1 lysate, 635/667 nm fluorescence (AID 1092); conditions: hLULL1 lysate binding, 635 nm fluorescence, higher = more signal;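 further: probe is lysate of COS7 cells overexpressing human LULL1; score merges per-feature 667 nm fluorescence with signal-to-noise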
[16] = E. coli growth modulation, two-sided OD650, primary screen, E. coli filamentation project, strain DRC41, 24 h (AID 1093); conditions: OD650, 24 h, higher = more signal, called active from +8 up or from −8 down;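 further: MC1000 strain lacking acrAB efflux and sulA so SOS filamentation is blocked; test concentration not given here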
[17] = small-molecule microarray binders of probe aLefty2, primary screen, biochemical, biotinylated probe, 635/667 nm fluorescence (AID 1094); conditions: higher = more signal;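 further: score merges spot fluorescence near 667 nm with spot signal-to-noise ratio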
[18] = tested on: Noggin (protein binding on small-molecule microarray); assay: Noggin binders on small-molecule microarray, primary screen, biochemical, 635/667 nm fluorescence (AID 1095); conditions: 635 nm fluorescence, higher = more signal;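 further: score merges 667 nm feature fluorescence with signal to noise over triplicate slides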
[19] = target: Neurogenic locus notch homolog protein 3 (Homo sapiens) (UniProt Q9UM47); assay: NOTCH3 binders on small-molecule microarray, primary screen, biochemical, 635/667 nm fluorescence (AID 1096); conditions: NOTCH3 binding, 635 nm fluorescence, higher = more signal
Sequence of Neurogenic locus notch homolog protein 3 (Homo sapiens) (Q9UM47 whole entry, looked up): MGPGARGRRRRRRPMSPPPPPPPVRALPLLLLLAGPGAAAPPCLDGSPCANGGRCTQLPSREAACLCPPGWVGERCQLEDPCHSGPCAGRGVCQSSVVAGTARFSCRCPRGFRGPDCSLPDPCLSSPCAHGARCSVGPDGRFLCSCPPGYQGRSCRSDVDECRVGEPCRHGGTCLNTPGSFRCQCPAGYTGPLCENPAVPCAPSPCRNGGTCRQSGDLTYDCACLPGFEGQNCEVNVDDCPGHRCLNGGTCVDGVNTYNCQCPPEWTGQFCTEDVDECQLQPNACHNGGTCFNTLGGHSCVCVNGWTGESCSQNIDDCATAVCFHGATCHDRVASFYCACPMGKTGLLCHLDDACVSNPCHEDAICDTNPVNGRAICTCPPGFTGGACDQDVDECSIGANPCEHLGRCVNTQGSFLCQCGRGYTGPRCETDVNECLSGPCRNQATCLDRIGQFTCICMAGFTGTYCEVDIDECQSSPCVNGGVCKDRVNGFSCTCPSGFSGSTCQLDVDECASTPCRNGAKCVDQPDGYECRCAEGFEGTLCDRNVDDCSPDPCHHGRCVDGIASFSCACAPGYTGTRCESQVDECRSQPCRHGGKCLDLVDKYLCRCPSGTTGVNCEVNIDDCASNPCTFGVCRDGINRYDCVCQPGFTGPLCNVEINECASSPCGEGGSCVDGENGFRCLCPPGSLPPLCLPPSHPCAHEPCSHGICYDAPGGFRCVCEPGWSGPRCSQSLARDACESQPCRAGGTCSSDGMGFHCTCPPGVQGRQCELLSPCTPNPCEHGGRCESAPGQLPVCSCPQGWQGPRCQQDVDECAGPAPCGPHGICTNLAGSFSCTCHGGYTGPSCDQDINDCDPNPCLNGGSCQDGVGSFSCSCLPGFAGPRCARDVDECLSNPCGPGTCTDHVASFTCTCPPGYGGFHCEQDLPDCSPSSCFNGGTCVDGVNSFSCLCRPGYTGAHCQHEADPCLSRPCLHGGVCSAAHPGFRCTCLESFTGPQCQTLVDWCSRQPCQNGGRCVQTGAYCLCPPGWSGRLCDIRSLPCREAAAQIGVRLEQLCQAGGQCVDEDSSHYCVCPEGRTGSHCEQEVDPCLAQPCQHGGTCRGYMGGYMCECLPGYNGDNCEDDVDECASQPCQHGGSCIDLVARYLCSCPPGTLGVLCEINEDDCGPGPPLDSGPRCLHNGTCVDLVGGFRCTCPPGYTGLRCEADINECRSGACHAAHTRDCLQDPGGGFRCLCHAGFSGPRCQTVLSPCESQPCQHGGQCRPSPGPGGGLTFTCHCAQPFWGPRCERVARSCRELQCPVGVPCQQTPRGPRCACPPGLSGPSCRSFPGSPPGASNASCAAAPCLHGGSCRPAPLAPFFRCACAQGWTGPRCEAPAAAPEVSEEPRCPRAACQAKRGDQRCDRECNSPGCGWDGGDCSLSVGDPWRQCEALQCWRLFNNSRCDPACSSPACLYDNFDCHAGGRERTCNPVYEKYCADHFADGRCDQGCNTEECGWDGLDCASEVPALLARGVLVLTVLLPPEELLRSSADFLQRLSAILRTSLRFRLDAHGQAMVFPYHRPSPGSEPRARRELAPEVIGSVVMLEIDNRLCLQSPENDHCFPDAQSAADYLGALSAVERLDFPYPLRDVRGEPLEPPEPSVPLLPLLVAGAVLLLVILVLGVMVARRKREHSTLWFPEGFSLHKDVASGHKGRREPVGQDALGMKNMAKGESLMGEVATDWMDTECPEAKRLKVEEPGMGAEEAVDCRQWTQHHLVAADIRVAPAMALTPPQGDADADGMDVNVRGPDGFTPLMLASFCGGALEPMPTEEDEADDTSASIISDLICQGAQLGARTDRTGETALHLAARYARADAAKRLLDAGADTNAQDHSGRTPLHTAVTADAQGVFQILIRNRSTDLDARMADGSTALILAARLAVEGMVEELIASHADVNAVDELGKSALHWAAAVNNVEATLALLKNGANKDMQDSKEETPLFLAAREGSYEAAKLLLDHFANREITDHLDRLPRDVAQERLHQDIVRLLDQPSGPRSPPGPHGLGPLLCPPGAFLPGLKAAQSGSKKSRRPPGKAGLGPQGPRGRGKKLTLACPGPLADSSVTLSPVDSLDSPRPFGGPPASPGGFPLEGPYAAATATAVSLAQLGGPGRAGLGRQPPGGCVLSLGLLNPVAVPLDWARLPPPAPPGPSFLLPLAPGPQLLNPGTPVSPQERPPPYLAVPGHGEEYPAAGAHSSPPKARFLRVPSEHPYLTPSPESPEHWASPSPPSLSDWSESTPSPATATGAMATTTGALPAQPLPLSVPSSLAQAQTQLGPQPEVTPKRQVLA

[20] = small-molecule microarray binders of probe aEGFR, primary screen, biochemical, biotinylated probe, 635/667 nm fluorescence (AID 1097); conditions: higher = more signal;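 further: probe is a biotinylated anti-EGFR antibody binding compounds printed on slides; score combines fluorescence near 667 nm and signal to noise of each spot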

Row | SMILES | composite z-score [1] | composite z-score [2] | composite z-score [3] | composite z-score [4] | composite z-score [5] | composite z-score [6] | composite z-score [7] | z-score [8] | composite z-score [9] | composite z-score [10] | composite z-score [11] | z-score [12] | z-score [13] | z-score [14] | composite z-score [15] | z-score [16] | composite z-score [17] | composite z-score [18] | composite z-score [19] | composite z-score [20]
1 | COC(=O)CC=C[C@@H](C)[C@@H](C=NOC(C)CN1CCCCc2nc(C)c(C)cc21)OC (stereo not given in full) | -0.0416 | 2.43 | -0.175 | -0.425 | -0.229 | 0.33 | 0.987 | 0.739 (inactive) | 0.286 | -0.206 | 1.24 | -0.793 (inactive) | -0.472 (inactive) | -0.906 (inactive) | 1.24 | -0.123 (inactive) | -0.0063 | 0.946 | 0.234 | 0.0282
2 | CCOC(=O)[C@H](CC(C)C)NC(=O)CCC1CC(OC(=O)NCc2ccc3c(c2)OCO3)CC2(CCCC(COC(=O)NCCOC)O2)O1 (stereo not given in full) | -0.412 | -0.224 | -0.0785 | 0.197 | 0.805 | -0.0383 | 1.07 | 0.619 (inactive) | 0.0301 | 0.0826 | 0.634 | 0.0162 (inactive) | 0.48 (inactive) | -0.958 (inactive) | 1.71 | -0.172 (inactive) | -0.205 | 0.474 | 0.793 | 0.0953
3 | CC(C)[C@@H](OCc1ccccc1)[C@H](C)C=NO[C@H](C)c1cn([C@@H]2COC[C@H]2O)nn1 | -0.478 | 0.402 | -0.0262 | 0.281 | 0.794 | -0.0746 | 1.07 | 0.476 (inactive) | -0.0844 | 0.165 | 1.55 | -1.02 (inactive) | -0.121 (inactive) | 0.0703 (inactive) | 1.28 | 1.13 (inactive) | -0.162 | 0.871 | 0.968 | -0.0111
4 | CCCNC(=O)OC[C@H]1O[C@H](CCON=C[C@@H](NS(=O)(=O)c2ccc(C)cc2)[C@H](C)C=CCC(=O)OC)C=C[C@@H]1Oc1ccc(OC)cc1 | -0.341 | 0.724 | -0.0425 | -0.183 | -0.127 | -0.703 | -0.83 | -0.122 (inactive) | 0.118 | -0.0994 | 0.409 | -1.21 (inactive) | 0.331 (inactive) | -0.148 (inactive) | -0.0006 | -0.0353 (inactive) | -0.181 | 0.0599 | -0.0703 | -0.0443
5 | CCN1C(=O)[C@H]2[C@H]3[C@H](O)[C@H](O)CC(=NOCC[C@@H]4C=C[C@H](OC(C)=O)[C@@H](COC(C)=O)O4)[C@@H]3CC[C@H]2C1=O | -0.298 | 0.198 | -0.0085 | 0.547 | 0.522 | 0.0776 | 0.314 | 0.511 (inactive) | 0.186 | 0.259 | -0.001 | 0.826 (inactive) | -0.473 (inactive) | 0.0739 (inactive) | 0.506 | 0.0628 (inactive) | 0.0819 | 0.478 | 1 | -0.0208
6 | COC(=O)[C@@H]1CC[C@H](C)[C@@H](c2ccc(C)cc2)N1C(=O)c1ccc(C=NOC[C@@H](O)[C@H]2O[C@@H]3OC(C)(C)O[C@@H]3[C@H]2O)cc1 | -0.264 | 0.123 | -0.0138 | 0.343 | 0.962 | 0.441 | 0.72 | 0.453 (inactive) | 0.794 | -0.271 | 0.886 | -1.17 (inactive) | 0.459 (inactive) | -0.431 (inactive) | 1.23 | 1.6 (inactive) | -0.0916 | 0.159 | 1.14 | 0.0453
7 | CC(C)[C@H](NC(=O)OC(C)(C)C)[C@@H](O)CC(=O)C(C)(C)C | -0.507 | 0.205 | 0.0103 | 0.209 | 0.541 | -0.144 | -0.295 | 0.46 (inactive) | 0.0986 | 0.107 | -0.377 | 0.24 (inactive) | 0.0646 (inactive) | 0.552 (inactive) | 0.0487 | 0.782 (inactive) | -0.215 | 0.838 | -0.0208 | 0.0514
8 | CO[C@@H]1[C@H](O)CO[C@H]1C=Cc1ccccc1 | -0.392 | -0.0641 | -0.0715 | 0.211 | 0.128 | 0.206 | 0.874 | -0.253 (inactive) | 0.228 | -0.283 | 0.524 | 0.335 (inactive) | -1.14 (inactive) | -0.376 (inactive) | 0.363 | 0.447 (inactive) | -0.0895 | 0.396 | 0.0872 | -0.0581
9 | CCN1C(=O)[C@H]2[C@H]3[C@H](O)[C@H](O)CC(=NOC(C)CN4CCCc5nc(C)c(C)cc54)[C@@H]3CC[C@H]2C1=O (stereo not given in full) | -0.342 | 0.564 | -0.0468 | 0.49 | 0.724 | -0.0318 | 0.963 | -0.266 (inactive) | 0.372 | 0.0596 | 1.46 | -0.0428 (inactive) | 1.19 (inactive) | 0.385 (inactive) | 0.404 | 1.32 (inactive) | 0.0416 | 1.16 | 0.597 | 0.012
10 | CSCC[C@@H]1NC(=O)CC=C[C@@H](C)COC(=O)[C@H](C)COC1=O | -1.1 | 2.81 | -0.355 | -1.11 | -0.979 | -1.94 | -0.169 | -1.13 (inactive) | -0.242 | 0.487 | 1.53 | -2.12 (inactive) | -1.99 (inactive) | -0.894 (inactive) | -0.265 | 0.453 (inactive) | -0.295 | 2.11 | 0.883 | 0.702
